Reference: paper PMC7862700, “An all-to-all approach to the identification of sequence-specific readers for epigenetic DNA modifications on cytosine”

Experiments:
Experiment in all cases: DAPPL (digital affinity profiling via proximity ligation, sequencing); 10 mM Tris-HCl pH 7.5, 50 mM NaCl, 1 mM DTT, 4% glycerol, room temperature, 30 min; GST-TFs on glutathione beads, 16-mer random dsDNA library, 0.1% formaldehyde crosslink after washing; high values mean tight binding
Details in all cases: protein: recombinant; tags: N-terminal GST; dsDNA, one strand shown
ELK1 = biological target: T1, ELK1 (Homo sapiens, UniProt P19419 1-428)
T1 sequence: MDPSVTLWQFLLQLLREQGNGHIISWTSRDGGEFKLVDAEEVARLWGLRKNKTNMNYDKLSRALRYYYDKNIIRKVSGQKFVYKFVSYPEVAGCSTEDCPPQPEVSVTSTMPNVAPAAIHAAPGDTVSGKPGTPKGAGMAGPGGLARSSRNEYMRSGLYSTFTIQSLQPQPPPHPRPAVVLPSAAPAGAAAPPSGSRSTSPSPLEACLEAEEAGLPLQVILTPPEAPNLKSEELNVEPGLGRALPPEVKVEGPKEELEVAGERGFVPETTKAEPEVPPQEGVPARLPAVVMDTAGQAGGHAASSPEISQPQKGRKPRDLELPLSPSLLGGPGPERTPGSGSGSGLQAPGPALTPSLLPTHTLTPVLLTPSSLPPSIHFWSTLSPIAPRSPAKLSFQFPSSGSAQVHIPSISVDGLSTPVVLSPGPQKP
In short: (§1)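 Pools were built from human transcription factors expressed in yeast as GST fusions, captured on glutathione beads and DNA-barcoded, along with a tag-only sample. Incubation with 200 nmole of a 16-mer random double-stranded DNA library lasted 30 min at room temperature in Tris/NaCl/DTT/glycerol buffer, and was followed by washing, 0.1% formaldehyde crosslinking, proximity ligation, PCR amplification and Illumina NextSeq500 sequencing. Binding signal is the quotient of each hexamer's read frequency for a factor and its frequency for the tag-only sample.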

ERG = biological target: T2, ERG (Homo sapiens, UniProt P11308 1-479)
T2 sequence: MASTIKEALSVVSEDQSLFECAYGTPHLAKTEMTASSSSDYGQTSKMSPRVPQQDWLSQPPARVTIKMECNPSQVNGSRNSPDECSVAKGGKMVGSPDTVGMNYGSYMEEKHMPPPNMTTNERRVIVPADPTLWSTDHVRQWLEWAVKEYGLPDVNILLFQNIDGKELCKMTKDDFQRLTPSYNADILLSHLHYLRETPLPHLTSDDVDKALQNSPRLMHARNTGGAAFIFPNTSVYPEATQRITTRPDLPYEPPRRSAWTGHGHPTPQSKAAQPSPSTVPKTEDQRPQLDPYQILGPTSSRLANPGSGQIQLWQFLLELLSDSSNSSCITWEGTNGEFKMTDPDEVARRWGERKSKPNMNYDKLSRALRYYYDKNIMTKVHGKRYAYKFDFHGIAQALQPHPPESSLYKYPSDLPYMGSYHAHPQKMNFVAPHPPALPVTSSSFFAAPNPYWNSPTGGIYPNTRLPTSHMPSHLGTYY
In short: as §1

EHF = biological target: T3, EHF (Homo sapiens, UniProt Q9NZC4 1-300)
T3 sequence: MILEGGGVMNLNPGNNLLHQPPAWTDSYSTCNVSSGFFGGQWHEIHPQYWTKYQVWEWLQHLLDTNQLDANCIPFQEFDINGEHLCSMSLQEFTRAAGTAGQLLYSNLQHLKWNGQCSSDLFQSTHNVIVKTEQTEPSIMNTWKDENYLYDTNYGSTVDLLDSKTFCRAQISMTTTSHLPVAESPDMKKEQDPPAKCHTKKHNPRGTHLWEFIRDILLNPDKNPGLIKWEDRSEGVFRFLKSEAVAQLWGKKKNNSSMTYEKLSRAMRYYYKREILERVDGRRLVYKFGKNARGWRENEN
In short: as §1

SPIB = SPIB (Homo sapiens, UniProt Q01892 1-262)
In short: as §1

FEV = biological target: T4, FEV (Homo sapiens, UniProt Q99581 1-238)
T4 sequence: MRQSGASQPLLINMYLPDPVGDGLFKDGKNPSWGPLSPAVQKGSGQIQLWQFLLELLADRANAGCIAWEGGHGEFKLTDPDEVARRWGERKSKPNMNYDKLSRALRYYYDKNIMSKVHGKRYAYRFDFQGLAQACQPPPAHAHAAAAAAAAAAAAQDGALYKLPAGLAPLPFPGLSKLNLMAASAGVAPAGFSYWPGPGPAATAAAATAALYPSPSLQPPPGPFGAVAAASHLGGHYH
In short: as §1

ETV5 = ETV5 (Homo sapiens, UniProt P41161 1-510)
In short: as §1

ELF4 = ELF4 (Homo sapiens, UniProt Q99607 1-663)
In short: as §1

ELK4 = biological target: T5, ELK4 (Homo sapiens, UniProt P28324-2 1-405)
T5 sequence: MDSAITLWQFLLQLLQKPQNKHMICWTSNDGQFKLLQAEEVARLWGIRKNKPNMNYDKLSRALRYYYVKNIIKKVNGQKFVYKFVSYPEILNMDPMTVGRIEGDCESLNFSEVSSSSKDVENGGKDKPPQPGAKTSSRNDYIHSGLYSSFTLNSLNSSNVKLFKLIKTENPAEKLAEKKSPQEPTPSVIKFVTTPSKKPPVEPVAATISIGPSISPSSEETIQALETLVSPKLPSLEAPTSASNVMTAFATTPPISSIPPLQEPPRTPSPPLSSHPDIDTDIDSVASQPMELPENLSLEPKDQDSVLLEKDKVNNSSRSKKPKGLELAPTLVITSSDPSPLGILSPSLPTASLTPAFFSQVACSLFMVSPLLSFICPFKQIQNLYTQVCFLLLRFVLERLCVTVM
In short: as §1

ETV1 = ETV1 (Homo sapiens, UniProt P50549 1-477)
In short: as §1

ERF = biological target: T6, ERF (Homo sapiens, UniProt P50548 1-548)
T6 sequence: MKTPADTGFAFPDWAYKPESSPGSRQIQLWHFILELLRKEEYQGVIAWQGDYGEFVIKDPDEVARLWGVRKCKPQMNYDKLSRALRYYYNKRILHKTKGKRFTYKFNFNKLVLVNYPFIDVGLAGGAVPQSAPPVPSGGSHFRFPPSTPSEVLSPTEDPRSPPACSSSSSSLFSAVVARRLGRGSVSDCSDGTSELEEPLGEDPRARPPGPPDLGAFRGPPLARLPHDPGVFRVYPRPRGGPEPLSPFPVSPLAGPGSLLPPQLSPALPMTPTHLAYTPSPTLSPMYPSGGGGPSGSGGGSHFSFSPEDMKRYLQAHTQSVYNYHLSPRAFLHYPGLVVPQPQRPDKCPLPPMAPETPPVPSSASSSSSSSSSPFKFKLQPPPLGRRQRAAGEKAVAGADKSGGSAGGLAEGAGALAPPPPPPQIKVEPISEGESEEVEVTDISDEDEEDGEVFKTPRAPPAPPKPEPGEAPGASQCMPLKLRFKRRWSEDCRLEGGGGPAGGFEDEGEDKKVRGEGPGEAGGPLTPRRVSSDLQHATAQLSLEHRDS
In short: as §1

ETV3L = biological target: T7, ETV3L (Homo sapiens, UniProt Q6ZN32 1-361)
T7 sequence: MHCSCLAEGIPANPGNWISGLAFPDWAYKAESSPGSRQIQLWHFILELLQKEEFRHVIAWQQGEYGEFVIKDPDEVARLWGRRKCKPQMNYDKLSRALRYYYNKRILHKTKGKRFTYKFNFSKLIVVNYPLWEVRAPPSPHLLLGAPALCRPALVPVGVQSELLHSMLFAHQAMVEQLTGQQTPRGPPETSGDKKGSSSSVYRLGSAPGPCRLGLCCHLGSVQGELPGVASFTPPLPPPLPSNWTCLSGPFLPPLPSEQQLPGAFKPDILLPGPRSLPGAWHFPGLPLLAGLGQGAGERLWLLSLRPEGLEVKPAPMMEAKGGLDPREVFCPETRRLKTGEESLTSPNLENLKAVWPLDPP
In short: as §1

SPDEF = biological target: T8, SPDEF (Homo sapiens, UniProt O95238 1-335)
T8 sequence: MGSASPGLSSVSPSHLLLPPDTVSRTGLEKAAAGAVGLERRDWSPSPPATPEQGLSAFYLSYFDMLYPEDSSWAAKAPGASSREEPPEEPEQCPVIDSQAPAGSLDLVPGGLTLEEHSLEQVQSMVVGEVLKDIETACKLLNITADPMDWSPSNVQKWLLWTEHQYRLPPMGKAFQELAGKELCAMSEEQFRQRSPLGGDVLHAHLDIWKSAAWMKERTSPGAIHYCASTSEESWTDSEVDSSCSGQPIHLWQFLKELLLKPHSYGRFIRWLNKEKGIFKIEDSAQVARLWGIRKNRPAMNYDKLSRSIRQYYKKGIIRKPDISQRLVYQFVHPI
In short: as §1

ETV7 = biological target: T9, ETV7 (Homo sapiens, UniProt Q9Y603 1-341)
T9 sequence: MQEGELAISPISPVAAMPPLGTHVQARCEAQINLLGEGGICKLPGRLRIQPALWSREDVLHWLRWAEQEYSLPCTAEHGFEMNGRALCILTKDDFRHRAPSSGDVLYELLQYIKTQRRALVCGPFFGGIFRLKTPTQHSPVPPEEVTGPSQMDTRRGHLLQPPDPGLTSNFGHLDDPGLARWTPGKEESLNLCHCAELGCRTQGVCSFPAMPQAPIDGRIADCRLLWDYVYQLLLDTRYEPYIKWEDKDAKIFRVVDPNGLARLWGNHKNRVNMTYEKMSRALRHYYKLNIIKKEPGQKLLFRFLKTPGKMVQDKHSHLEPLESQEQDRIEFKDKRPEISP
In short: as §1

ETV3 = biological target: T10, ETV3 (Homo sapiens, UniProt P41162-2 1-143)
T10 sequence: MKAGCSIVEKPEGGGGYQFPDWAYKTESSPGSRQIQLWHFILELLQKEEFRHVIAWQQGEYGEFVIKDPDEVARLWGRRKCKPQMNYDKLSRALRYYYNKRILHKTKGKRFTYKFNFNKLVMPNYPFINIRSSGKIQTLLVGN
In short: as §1

ETV6 = ETV6 (Homo sapiens, UniProt P41212 1-452)
In short: as §1

Sequence of ETV6 (P41212 whole entry): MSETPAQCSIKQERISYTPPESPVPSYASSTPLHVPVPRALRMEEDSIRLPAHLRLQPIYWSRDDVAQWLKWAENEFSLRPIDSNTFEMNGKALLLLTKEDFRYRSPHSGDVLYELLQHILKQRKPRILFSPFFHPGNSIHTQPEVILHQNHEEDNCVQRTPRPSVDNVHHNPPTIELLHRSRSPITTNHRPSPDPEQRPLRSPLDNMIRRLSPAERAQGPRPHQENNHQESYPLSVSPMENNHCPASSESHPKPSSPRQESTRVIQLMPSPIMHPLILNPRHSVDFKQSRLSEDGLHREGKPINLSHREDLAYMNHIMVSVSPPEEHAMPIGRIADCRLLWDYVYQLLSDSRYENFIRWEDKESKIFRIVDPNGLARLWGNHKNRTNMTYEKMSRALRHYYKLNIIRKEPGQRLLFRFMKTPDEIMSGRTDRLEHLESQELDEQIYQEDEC
Sequence of ELF4 (Q99607 whole entry): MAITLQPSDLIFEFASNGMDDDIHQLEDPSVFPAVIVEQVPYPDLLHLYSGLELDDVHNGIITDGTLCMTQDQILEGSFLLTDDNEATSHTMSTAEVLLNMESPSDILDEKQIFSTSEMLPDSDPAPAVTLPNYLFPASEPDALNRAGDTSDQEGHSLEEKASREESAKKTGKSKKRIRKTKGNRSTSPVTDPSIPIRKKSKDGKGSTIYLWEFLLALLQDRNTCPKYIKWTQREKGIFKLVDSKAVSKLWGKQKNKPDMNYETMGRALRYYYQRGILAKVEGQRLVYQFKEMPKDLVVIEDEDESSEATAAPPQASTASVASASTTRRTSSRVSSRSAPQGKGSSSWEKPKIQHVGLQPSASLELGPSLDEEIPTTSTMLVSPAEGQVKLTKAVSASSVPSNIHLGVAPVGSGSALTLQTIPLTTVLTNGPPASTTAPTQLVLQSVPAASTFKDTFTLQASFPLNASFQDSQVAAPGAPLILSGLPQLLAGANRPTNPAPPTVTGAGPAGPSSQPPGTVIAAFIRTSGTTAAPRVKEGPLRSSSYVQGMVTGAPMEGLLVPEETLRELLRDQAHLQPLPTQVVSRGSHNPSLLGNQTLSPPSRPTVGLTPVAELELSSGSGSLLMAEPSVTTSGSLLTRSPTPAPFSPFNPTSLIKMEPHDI
Sequence of ETV5 (P41161 whole entry): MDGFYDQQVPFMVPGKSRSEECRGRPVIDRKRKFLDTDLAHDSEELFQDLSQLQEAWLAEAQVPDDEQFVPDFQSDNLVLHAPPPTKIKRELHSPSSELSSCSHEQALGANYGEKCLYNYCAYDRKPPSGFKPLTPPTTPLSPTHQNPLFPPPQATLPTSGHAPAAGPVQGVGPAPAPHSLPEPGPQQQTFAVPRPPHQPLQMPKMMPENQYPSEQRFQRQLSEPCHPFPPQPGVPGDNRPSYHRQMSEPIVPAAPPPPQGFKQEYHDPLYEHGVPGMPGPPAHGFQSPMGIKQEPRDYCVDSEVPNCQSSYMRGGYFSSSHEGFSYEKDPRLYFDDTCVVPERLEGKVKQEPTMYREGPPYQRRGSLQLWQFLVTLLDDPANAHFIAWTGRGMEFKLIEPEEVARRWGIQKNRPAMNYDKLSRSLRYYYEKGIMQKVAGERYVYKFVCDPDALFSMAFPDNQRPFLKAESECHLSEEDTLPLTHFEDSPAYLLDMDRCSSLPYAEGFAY
Sequence of ETV1 (P50549 whole entry): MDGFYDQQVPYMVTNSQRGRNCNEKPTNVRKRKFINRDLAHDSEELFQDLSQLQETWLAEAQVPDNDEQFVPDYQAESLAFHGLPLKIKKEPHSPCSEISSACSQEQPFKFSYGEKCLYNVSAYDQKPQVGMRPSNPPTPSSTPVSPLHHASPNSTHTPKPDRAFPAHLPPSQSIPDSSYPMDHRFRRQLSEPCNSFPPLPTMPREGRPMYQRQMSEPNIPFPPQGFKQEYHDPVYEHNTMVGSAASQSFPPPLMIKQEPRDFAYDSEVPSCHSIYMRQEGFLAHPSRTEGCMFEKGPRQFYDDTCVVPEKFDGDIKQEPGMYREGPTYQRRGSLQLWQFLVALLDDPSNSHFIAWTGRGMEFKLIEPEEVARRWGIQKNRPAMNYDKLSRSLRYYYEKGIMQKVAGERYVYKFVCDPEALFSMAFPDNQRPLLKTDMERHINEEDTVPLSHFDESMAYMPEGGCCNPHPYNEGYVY
Sequence of SPIB (Q01892 whole entry): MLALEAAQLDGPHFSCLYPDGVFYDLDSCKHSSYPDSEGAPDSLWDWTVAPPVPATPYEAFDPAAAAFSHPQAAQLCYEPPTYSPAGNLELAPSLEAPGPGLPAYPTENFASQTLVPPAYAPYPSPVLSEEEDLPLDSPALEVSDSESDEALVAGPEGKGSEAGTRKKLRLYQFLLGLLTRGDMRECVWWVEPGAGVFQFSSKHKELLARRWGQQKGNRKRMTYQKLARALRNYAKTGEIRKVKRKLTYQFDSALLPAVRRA

CAATGT
binding signal (ELK1): 1.06 fold enrichment (6-mer frequency, TF over GST control)
binding signal (ERG): 1.02 fold enrichment (6-mer frequency, TF over GST control)
binding signal (EHF): 1.05 fold enrichment (6-mer frequency, TF over GST control)
binding signal (SPIB): 1.04 fold enrichment (6-mer frequency, TF over GST control)
binding signal (FEV): 1 fold enrichment (6-mer frequency, TF over GST control)
binding signal (ETV5): 1.02 fold enrichment (6-mer frequency, TF over GST control)
binding signal (ELF4): 1.06 fold enrichment (6-mer frequency, TF over GST control)
binding signal (ELK4): 1.1 fold enrichment (6-mer frequency, TF over GST control)
binding signal (ETV1): 1.07 fold enrichment (6-mer frequency, TF over GST control)
binding signal (ERF): 1.05 fold enrichment (6-mer frequency, TF over GST control)
binding signal (ETV3L): 1.03 fold enrichment (6-mer frequency, TF over GST control)
binding signal (SPDEF): 1.07 fold enrichment (6-mer frequency, TF over GST control)
binding signal (ETV7): 1.09 fold enrichment (6-mer frequency, TF over GST control)
binding signal (ETV3): 1.03 fold enrichment (6-mer frequency, TF over GST control)
binding signal (ETV6): 1.05 fold enrichment (6-mer frequency, TF over GST control)
